This is a sample that favours compounds with a hit; in the whole collection about 7.5% have one here.
HCV inhibitor: qHTS Assay for Inhibitors of Hepatitis C Virus (HCV); Potency, µM (titrated, usually from 41.8 µM), for the others: at the highest dose activity change, negative = inhibition, hits mostly inhibitors; 340,000 tested, 3.4% active; Huh7.5.1 HCVcc-Cre infection, luciferase reporter, 44 h; further: potency means the concentration at half of the fitted maximal effect
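After 44 h co-culture of compound, cells and HCVcc-Cre (~0.5 moi), substrate is added for 15 min at room temperature and luciferase measured over 15 sec. Cells were seeded at 1,000/well and pre-cultured 4 h.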
Vaccinia mCherry: qHTS for Stage-Specific Inhibitors of Vaccinia Orthopoxvirus: mCherry Reporter Primary qHTS; Vaccinia virus mCherry reporter infection, fluorescence; Potency, µM (top dose mostly 36.5 µM), for inactives: at the top dose activity change, negative = inhibition, hits mostly inhibitors; 310,000 tested, 0.63% active; AID 720579, 2013; calls by dose curve; tested in A549 cells; further: potency means the concentration at half of the fitted maximal effect; nearly all actives have a fitted effect of over 35% in size
Giardia FBPA inh: qHTS Assay for Inhibitors of Fructose-1,6-bisphosphate Aldolase from Giardia Lamblia | A8B2U2 | purified Giardia FBPA | Potency, µM (titrated, usually from 59.6 µM), for the others: top-dose activity, negative = inhibition, actives largely listed as inhibitors | 290,000 tested, 0.71% active; further: potency means the concentration at half of the fitted maximal effect; nearly all actives have a fitted effect of over 55% in size
Target sequence (A8B2U2 whole entry, looked up): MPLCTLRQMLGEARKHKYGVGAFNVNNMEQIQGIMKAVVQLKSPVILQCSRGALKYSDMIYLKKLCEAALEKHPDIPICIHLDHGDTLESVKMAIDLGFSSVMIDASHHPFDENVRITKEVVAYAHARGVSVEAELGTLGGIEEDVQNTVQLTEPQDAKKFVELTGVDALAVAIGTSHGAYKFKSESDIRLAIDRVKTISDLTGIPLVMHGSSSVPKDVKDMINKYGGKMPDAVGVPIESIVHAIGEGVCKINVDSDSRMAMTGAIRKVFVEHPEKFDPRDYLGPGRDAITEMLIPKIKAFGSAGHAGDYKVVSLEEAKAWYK
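40 nM FBPA preincubated 10 min at RT with compound (up to 57.5 uM final), then substrate plus GAPDH/TPI/NAD/arsenate coupling and diaphorase/resazurin added. Fluorescence read after 20 min at RT, 525/598 nm.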
FMDV antiviral: High Throughput Screening for Foot and Mouth Disease Virus Antivirals. FMDV antiviral cell-based qHTS. AID 1159524, 2015. 410,000 tested, 1.2% active. Potency, µM (series often up to 57.9 µM), inactives show at the top dose activity change, negative = inhibition, hits mostly inhibitors; calls by dose curve; tested in HEK293T cells; further: read-out not given here; potency means the concentration at half of the fitted maximal effect; nearly all actives have a fitted effect of over 45% in size
HCMV antiviral: qHTS Assay for inhibitors of the human cytomegalovirus (HCMV); 410,000 tested, 4.5% active; activity change, negative = inhibition, % at 57.5 µM; HFF cells, HCMV-luciferase reporter, 72 h; active compounds read low; in the data active means activity change below about -60%; inconclusive means no clear call, values can overlap the other calls; inactive means above about -39%
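Compounds were evaluated in HFFs infected with an HCMV luciferase reporter virus (MOI 1 PFU/cell). Luciferase in lysates collected 72 h post infection served as the replication measure.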
Vaccinia Venus: qHTS for Stage-Specific Inhibitors of Vaccinia Orthopoxvirus: Venus Reporter Primary qHTS; Vaccinia virus Venus reporter expression, fluorescence; Potency, µM (top dose mostly 36.5 µM), inactives show at the highest dose activity change, negative = inhibition, most hits filed as inhibitors; 330,000 tested, 0.46% active; AID 720580, 2013; calls by dose curve; tested in A549 cells; further: potency means the concentration at half of the fitted maximal effect; nearly all actives have a fitted effect of over 30% in size
* hit, by the source's call; i = inactive; ? = inconclusive; / = not tested or not shown; ! = not active in a repeat; [ ] = dose if it differs, or a comment. Unless noted, the call rests on the fitted dose curve; in most records, active means well fitted curve in the direction sought with a large enough effect; inconclusive means small, poorly fitted or top-dose-only effect, or another doubt; inactive means no such curve, though single readings can be large; an effect the other way counts as inactive or inconclusive. On the % scale 0 is the no-effect control and ±100 the full control effect.

SMILES	HCV inhibitor	Vaccinia mCherry	Giardia FBPA inh	FMDV antiviral	HCMV antiviral	Vaccinia Venus
CN(C)CCNC(=O)c1cccc2[nH]c(-c3ccncc3)nc12	?	i	/	3.3%	-99.9*	-22.3%
CCCC(=O)Nc1sc2c(c1C(=O)OC)C(C(=O)OC)CC2 (stereo not given)	?	?	0.6%	-4.8%	26.8	-26.1%
Cc1c(-c2ccccc2)n(-c2ccccc2O)c2nc3c(c(=O)n(C)c(=O)n3C)n12	/	-17.6%	/	25.1µM*	-63.5*	-15.7%
CCOc1ccc(NS(=O)(=O)c2ccc(NC(=S)NC(C)=O)cc2)cc1	?	i	-4.5%	23.0%	-62.2*	-10.1%
COc1ccc(S(=O)(=O)N2CCCCCC2)cc1N(C)S(=O)(=O)c1ccc(C)cc1	?	-14.7%	5.5%	-2.0%	-77.2*	?
CCOc1ccccc1Nc1cc(C)nc2ccccc12	/	?	/	-19.0%	-62.4*	-23.6%
CN(C)c1ccc(NC(=O)CSc2nc3ccccc3c(=O)n2C2CCCCC2)cc1	?	/	-8.0%	-18.6%	?	/
COc1cccc(CNC(=O)[C@@H]2CCCN2C(=O)[C@H]2CCCCN2C(=O)c2c(F)cccc2F)c1	/	-3.4%	/	-19.2%	0.9	-0.9%
O=C(Nc1cccc(C(F)(F)F)c1)C1Cc2c(-c3ccccc3Oc3ccccc3)ccnc2O1 (stereo not given)	/	11.4%	/	?	-16.1	-1.9%
COc1cc(/C=C/[N+](=O)[O-])ccc1O	8.5%	-6.3%	?	?	-103.8*	-14.1%
O=c1c2cc(N3CCOCC3)ccc2[nH]c(=S)n1Cc1ccc(Cl)cc1	?	-25.7%	-20.4%	2.1%	-86.6*	-20.1%
COc1ccc(OC)c(Nc2nc(N(C)c3ccccc3)nc(N)c2[N+](=O)[O-])c1	5.01µM*	?	-1.9%	-27.8%	37.7	-23.2%
Cc1ccccc1C(=O)N(Cc1cccs1)C1CCS(=O)(=O)C1 (stereo not given)	-0.6%	-13.4%	16.1%	-12.4%	-84.1*	-4.2%
C#Cc1cccc(-n2nnc(C(=O)OC)c2-c2ccccc2)c1	3.3%	-8.6%	-0.1%	?	-102.0*	-15.2%
CCCCn1c(-c2ccc(C)cc2)c(C)n2c3c(=O)n(C)c(=O)n(C)c3nc12	/	-7.6%	/	?	-11.9	-16.2%
COc1ccccc1/C=C1\C(=O)NC(=S)N(c2ccccc2)C1=O	7.3%	/	3.0%	-0.7%	42.4	/
COc1ccc(NC(=S)N(CCCN2CCOCC2)Cc2cn(C)c3ccccc23)cc1OC	?	-27.2%	-4.2%	15.6%	-87.4*	-18.0%
Cc1ccc(-n2cc(-c3ccccc3)c3c(N4CCOCC4)ncnc32)cc1	?	-18.1%	2.2%	?	34.2	-7.9%
Nc1ccn([C@@H]2O[C@H](C(=O)Nc3ccc(Oc4ccccc4)nc3)[C@@H](O)[C@H]2O)c(=O)n1	/	7.8%	/	-8.2%	-3.4	-0.2%
Cc1ccc2nc(-c3ccccc3O)c(Nc3ccccc3C)n2c1	/	?	/	-7.8%	0.3	?
COc1ccccc1NC(=O)COC(=O)c1ccccc1OCC(=O)Nc1ccc(SC(F)F)cc1	-11.4%	-14.7%	0.5%	-18.1%	-5.9	-9.9%
CC(C)OCCCNC(=O)CSc1c2c(nc3ccc(Cl)cc13)CCCC2	/	-2.6%	/	?	32.3	-7.9%
COc1ccc(C)cc1NC(=O)CN1C(=O)C(=O)N(C2CCCC2)C1=O	21.7%	/	/	-13.4%	-11.1	/
COc1ccc(-c2noc(CCC(=O)NCCCN3CCN(c4ccc(F)cc4)CC3)n2)cc1	22.4µM*	/	0.0%	?	-63.8*	/
COc1ccc(N(CC(=O)Nc2ccc(C)cc2)S(=O)(=O)c2c(C)noc2C)cc1	9.8%	/	/	-23.4%	-25.1	/
SMILES	HCV inhibitor	Vaccinia mCherry	Giardia FBPA inh	FMDV antiviral	HCMV antiviral	Vaccinia Venus
C/C(=N/NC(=O)C(O)(c1ccccc1)c1ccccc1)c1ccc([N+](=O)[O-])o1	?	?	-28.9%	-24.0%	-39.3	?
CCOc1ccc(S(=O)(=O)NC2CCCC2)cc1	10.4%	/	/	42.5%	171.4	/
Cc1ccc(OCCCCN(C)Cc2ccccc2)c(Br)c1	?	?	-17.4%	?	44.0	?
CCCc1ccc(-c2cc(C(=O)N3CCN(c4ccccn4)CC3)c3ccccc3n2)cc1	?	/	-0.5%	?	-64.4*	/
C=C(C)C(=O)CP(=O)(OCC)OCC	/	/	4.7%	/	/	/
CN(C)CCCN1c2ccccc2Sc2ccccc21	-17.9%[8.37 µM]	?	-13.2%	?	?	-23.9%
Cc1ccc(Nc2nccc(N(C)c3ccc4c(C)n(C)nc4c3)n2)cc1S(N)(=O)=O	/	/	/	/	-83.8*	/
COc1cccc(Nc2nc(C(N)Cc3ccc(C(F)(F)F)cc3)cs2)n1 (stereo not given)	/	?	/	0.0%	-90.4*	-29.4%
CCOC(=O)c1c(C)[nH]c(C(=O)OCC(=O)NC(C)(C)C)c1C	14.1µM*	-11.9%	-3.2%	-26.5%	-79.8*	-10.8%
O=C(C[n+]1ccccc1Br)c1ccc(O)c(O)c1	/	-20.1%	/	/	/	5.1%
CC1(C)CC2CC(C)(CN2S(=O)(=O)c2ccc(C(=O)Nc3cccc(S(=O)(=O)N4CCOCC4)c3)cc2)C1 (stereo not given)	11.2µM*	/	-5.2%	?	-91.5*	/
O=C(Nc1cccc(-c2csc(Nc3ccc(Cl)cc3)n2)c1)c1cccc(C(F)(F)F)c1	3.16µM*	?	-5.6%	?	-32.7	?
CC(NS(=O)(=O)c1ccccc1[N+](=O)[O-])c1ccccn1 (stereo not given)	/	-3.1%	/	/	/	-13.6%
CCc1ccc(S(=O)(=O)/N=C2/C=C(Sc3ncn[nH]3)C(=O)c3ccccc32)cc1	2.82µM*	?	0.792µM*	31.6µM*	/	10µM*
CCCC(=O)NC(c1ccco1)c1c(O)ccc2ccccc12 (stereo not given)	-11.2%	/	-19.7%	-9.1%	-83.6*	/
CC(=O)SC1CC2=CC(=O)CCC2(C)C2CCC3(C)C(CCC34CCC(=O)O4)C12 (stereo not given)	?	-21.9%	-2.4%	-14.8%	-63.2*	-21.0%
CCc1nc2ccc(Cc3ccc4nc(CC)[nH]c4c3)cc2[nH]1	-28.1%	/	1.0%	10.4%	?	/
COc1cc(CN2CCC(N3CCC(C(=O)N4CCCC4)CC3)CC2)cc2c1OCO2	10µM*	-2.6%	2.7%	-9.2%	45.5	-26.2%
COc1ccc([N+](=O)[O-])cc1NCc1c(F)cccc1F	/	-14.8%	/	-1.7%	4.1	-17.4%
C/C(Cn1nnc([N+](=O)[O-])n1)=N\NC(=O)c1ccncc1	-1.5%	?	19.9µM*	-20.7%	14.8	?

High-throughput results: PubChem, National Center for Advancing Translational Sciences (NCATS)
